Source: PMC7862700, “An all-to-all approach to the identification of sequence-specific readers for epigenetic DNA modifications on cytosine”

Assays:
Assay in all cases: DAPPL (digital affinity profiling via proximity ligation, sequencing); 10 mM Tris-HCl pH 7.5, 50 mM NaCl, 1 mM DTT, 4% glycerol, room temperature, 30 min; GST-TFs on glutathione beads, 16-mer random dsDNA library, 0.1% formaldehyde crosslink after washing; high values mean tight binding
Settings in all cases: protein: recombinant; tags: N-terminal GST; dsDNA, one strand shown
[1] = target: T1, FLI1 (Homo sapiens, UniProt Q01543 1-452)
T1 sequence: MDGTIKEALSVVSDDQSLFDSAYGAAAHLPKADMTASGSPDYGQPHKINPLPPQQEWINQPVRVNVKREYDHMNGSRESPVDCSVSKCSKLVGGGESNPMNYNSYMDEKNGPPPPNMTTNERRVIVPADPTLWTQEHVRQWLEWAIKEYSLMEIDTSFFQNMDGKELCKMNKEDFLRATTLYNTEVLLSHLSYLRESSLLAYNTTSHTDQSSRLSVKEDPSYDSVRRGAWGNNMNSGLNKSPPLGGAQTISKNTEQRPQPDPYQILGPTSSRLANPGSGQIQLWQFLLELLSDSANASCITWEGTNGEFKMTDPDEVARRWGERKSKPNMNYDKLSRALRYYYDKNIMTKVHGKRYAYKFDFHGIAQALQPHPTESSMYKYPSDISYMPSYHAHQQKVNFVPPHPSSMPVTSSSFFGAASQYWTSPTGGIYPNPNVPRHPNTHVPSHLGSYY
Method in brief: (§1)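 Binding signal is each hexamer's read frequency for a factor divided by its frequency in the tag-only sample. The factors were GST-fused human transcription factors from yeast, captured on glutathione beads, DNA-barcoded and pooled with that sample. Pools were incubated with 200 nmole of a random double-stranded 16-mer DNA library in Tris/NaCl/DTT/glycerol buffer at room temperature for 30 min, then washed, crosslinked with 0.1% formaldehyde, proximity-ligated with BsaI/T4 ligase (1 h, 37 °C), PCR-amplified and sequenced on an Illumina NextSeq500.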

[2] = target: T2, ELK1 (Homo sapiens, UniProt P19419 1-428)
T2 sequence: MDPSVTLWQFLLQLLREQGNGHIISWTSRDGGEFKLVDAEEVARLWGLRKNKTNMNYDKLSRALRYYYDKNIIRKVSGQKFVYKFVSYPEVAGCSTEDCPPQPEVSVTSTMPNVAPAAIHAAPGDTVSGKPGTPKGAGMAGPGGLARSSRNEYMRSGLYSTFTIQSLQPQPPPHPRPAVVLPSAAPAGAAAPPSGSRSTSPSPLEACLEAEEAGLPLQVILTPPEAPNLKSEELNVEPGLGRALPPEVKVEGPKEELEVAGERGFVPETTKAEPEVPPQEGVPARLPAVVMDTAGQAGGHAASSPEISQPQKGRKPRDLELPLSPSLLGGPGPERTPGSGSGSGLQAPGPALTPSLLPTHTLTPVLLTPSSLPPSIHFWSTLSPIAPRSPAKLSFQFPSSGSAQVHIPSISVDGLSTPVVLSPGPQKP
Method in brief: as §1

[3] = target: T3, GABPA (Homo sapiens, UniProt Q06546 1-454)
T3 sequence: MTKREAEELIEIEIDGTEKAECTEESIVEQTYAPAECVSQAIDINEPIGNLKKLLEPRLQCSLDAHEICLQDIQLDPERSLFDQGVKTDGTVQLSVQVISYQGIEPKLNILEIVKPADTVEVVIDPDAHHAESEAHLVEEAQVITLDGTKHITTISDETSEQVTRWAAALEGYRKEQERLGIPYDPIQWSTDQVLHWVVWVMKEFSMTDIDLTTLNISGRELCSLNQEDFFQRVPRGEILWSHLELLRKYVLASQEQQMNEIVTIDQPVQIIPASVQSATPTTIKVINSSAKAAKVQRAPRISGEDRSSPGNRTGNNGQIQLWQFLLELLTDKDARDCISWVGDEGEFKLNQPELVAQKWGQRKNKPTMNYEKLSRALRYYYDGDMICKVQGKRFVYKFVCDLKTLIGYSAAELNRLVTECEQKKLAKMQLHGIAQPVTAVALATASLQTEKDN
Method in brief: as §1

[4] = target: T4, ERG (Homo sapiens, UniProt P11308 1-479)
T4 sequence: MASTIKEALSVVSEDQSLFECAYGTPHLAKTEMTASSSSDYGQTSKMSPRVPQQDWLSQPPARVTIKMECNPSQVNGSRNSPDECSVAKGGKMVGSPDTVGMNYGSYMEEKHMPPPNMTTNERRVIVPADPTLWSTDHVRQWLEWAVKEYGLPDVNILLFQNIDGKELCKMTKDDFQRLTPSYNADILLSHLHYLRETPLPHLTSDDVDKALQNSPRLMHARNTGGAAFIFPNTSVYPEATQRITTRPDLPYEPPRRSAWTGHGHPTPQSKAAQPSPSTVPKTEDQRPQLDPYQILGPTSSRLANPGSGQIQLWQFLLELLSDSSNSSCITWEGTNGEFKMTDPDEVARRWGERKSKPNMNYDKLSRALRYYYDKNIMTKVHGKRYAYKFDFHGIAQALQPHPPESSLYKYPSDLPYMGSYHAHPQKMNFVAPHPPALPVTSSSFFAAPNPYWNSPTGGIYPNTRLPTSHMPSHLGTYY
Method in brief: as §1

[5] = target: ELF1 (Homo sapiens, UniProt P32519 1-619)
Method in brief: as §1

[6] = target: T5, EHF (Homo sapiens, UniProt Q9NZC4 1-300)
T5 sequence: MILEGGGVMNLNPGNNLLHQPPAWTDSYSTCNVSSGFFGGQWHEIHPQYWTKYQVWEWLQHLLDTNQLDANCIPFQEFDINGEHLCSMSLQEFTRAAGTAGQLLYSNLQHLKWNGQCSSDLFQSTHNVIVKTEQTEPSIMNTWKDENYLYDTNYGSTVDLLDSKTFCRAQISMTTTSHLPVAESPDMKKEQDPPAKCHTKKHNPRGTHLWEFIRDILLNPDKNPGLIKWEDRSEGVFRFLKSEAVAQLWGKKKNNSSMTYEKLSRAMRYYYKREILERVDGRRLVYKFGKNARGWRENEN
Method in brief: as §1

[7] = target: SPI1 (Homo sapiens, UniProt P17947 1-270)
Method in brief: as §1

[8] = target: SPIB (Homo sapiens, UniProt Q01892 1-262)
Method in brief: as §1

[9] = target: T6, ELK3 (Homo sapiens, UniProt P41970 1-407)
T6 sequence: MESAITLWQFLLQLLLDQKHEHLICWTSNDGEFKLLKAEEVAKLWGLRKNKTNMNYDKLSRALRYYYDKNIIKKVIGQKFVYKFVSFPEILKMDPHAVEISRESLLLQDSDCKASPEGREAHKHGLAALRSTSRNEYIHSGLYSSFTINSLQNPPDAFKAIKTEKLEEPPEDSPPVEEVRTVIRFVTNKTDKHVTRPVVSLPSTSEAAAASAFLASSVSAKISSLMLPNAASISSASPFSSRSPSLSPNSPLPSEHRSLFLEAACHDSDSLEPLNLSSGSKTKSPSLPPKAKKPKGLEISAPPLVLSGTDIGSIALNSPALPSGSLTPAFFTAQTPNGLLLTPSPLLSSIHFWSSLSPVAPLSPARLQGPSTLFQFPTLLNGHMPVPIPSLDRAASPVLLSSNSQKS
Method in brief: as §1

Chain of ELF1 (P32519 whole entry): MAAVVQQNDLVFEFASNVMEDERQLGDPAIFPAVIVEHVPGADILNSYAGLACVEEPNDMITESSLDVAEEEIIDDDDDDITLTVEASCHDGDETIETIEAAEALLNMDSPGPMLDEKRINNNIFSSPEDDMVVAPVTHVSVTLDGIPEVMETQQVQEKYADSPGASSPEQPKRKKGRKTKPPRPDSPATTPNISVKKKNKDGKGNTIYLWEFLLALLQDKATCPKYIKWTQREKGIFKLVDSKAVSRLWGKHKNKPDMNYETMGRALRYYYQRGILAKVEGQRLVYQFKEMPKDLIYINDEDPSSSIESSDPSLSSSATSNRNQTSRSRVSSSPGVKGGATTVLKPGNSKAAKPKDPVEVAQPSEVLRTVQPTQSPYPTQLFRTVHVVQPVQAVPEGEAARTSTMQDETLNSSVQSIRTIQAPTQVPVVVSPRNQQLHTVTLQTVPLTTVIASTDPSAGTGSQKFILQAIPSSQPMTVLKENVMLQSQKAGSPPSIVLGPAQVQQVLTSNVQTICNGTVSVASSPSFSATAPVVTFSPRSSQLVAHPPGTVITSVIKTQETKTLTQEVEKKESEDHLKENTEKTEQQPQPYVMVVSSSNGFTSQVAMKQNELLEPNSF
Chain of SPIB (Q01892 whole entry): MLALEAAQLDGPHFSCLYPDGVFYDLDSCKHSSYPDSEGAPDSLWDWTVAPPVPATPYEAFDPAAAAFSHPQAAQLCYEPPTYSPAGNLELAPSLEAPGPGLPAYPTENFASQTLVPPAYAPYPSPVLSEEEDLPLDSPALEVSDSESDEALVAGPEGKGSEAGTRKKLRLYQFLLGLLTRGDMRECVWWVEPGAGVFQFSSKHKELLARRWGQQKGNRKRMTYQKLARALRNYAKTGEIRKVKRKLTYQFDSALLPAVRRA

Row | Sequence | binding signal [1] | binding signal [2] | binding signal [3] | binding signal [4] | binding signal [5] | binding signal [6] | binding signal [7] | binding signal [8] | binding signal [9]
1 | CTAGCT | 1.36 fold enrichment (6-mer frequency, TF over GST control) | 1.37 fold enrichment (6-mer frequency, TF over GST control) | 1.3 fold enrichment (6-mer frequency, TF over GST control) | 1.3 fold enrichment (6-mer frequency, TF over GST control) | 1.31 fold enrichment (6-mer frequency, TF over GST control) | 1.29 fold enrichment (6-mer frequency, TF over GST control) | 1.33 fold enrichment (6-mer frequency, TF over GST control) | 1.34 fold enrichment (6-mer frequency, TF over GST control) | 1.39 fold enrichment (6-mer frequency, TF over GST control)
2 | CCATAA | 1.15 fold enrichment (6-mer frequency, TF over GST control) | 1.15 fold enrichment (6-mer frequency, TF over GST control) | 1.19 fold enrichment (6-mer frequency, TF over GST control) | 1.17 fold enrichment (6-mer frequency, TF over GST control) | 1.15 fold enrichment (6-mer frequency, TF over GST control) | 1.05 fold enrichment (6-mer frequency, TF over GST control) | 1.17 fold enrichment (6-mer frequency, TF over GST control) | 1.16 fold enrichment (6-mer frequency, TF over GST control) | 1.22 fold enrichment (6-mer frequency, TF over GST control)
3 | ACTAAC | 1.21 fold enrichment (6-mer frequency, TF over GST control) | 1.3 fold enrichment (6-mer frequency, TF over GST control) | 1.26 fold enrichment (6-mer frequency, TF over GST control) | 1.32 fold enrichment (6-mer frequency, TF over GST control) | 1.3 fold enrichment (6-mer frequency, TF over GST control) | 1.27 fold enrichment (6-mer frequency, TF over GST control) | 1.33 fold enrichment (6-mer frequency, TF over GST control) | 1.24 fold enrichment (6-mer frequency, TF over GST control) | 1.25 fold enrichment (6-mer frequency, TF over GST control)
4 | TAATTT | 1.35 fold enrichment (6-mer frequency, TF over GST control) | 1.28 fold enrichment (6-mer frequency, TF over GST control) | 1.5 fold enrichment (6-mer frequency, TF over GST control) | 1.4 fold enrichment (6-mer frequency, TF over GST control) | 1.41 fold enrichment (6-mer frequency, TF over GST control) | 1.41 fold enrichment (6-mer frequency, TF over GST control) | 1.38 fold enrichment (6-mer frequency, TF over GST control) | 1.5 fold enrichment (6-mer frequency, TF over GST control) | 1.52 fold enrichment (6-mer frequency, TF over GST control)
5 | TCTTAC | 1.29 fold enrichment (6-mer frequency, TF over GST control) | 1.36 fold enrichment (6-mer frequency, TF over GST control) | 1.33 fold enrichment (6-mer frequency, TF over GST control) | 1.23 fold enrichment (6-mer frequency, TF over GST control) | 1.32 fold enrichment (6-mer frequency, TF over GST control) | 1.2 fold enrichment (6-mer frequency, TF over GST control) | 1.26 fold enrichment (6-mer frequency, TF over GST control) | 1.26 fold enrichment (6-mer frequency, TF over GST control) | 1.3 fold enrichment (6-mer frequency, TF over GST control)
6 | TAGCTT | 1.18 fold enrichment (6-mer frequency, TF over GST control) | 1.26 fold enrichment (6-mer frequency, TF over GST control) | 1.31 fold enrichment (6-mer frequency, TF over GST control) | 1.17 fold enrichment (6-mer frequency, TF over GST control) | 1.21 fold enrichment (6-mer frequency, TF over GST control) | 1.21 fold enrichment (6-mer frequency, TF over GST control) | 1.25 fold enrichment (6-mer frequency, TF over GST control) | 1.29 fold enrichment (6-mer frequency, TF over GST control) | 1.31 fold enrichment (6-mer frequency, TF over GST control)
7 | CCTAAT | 1.32 fold enrichment (6-mer frequency, TF over GST control) | 1.12 fold enrichment (6-mer frequency, TF over GST control) | 1.29 fold enrichment (6-mer frequency, TF over GST control) | 1.34 fold enrichment (6-mer frequency, TF over GST control) | 1.39 fold enrichment (6-mer frequency, TF over GST control) | 1.28 fold enrichment (6-mer frequency, TF over GST control) | 1.34 fold enrichment (6-mer frequency, TF over GST control) | 1.44 fold enrichment (6-mer frequency, TF over GST control) | 1.29 fold enrichment (6-mer frequency, TF over GST control)
8 | TGATCT | 1.21 fold enrichment (6-mer frequency, TF over GST control) | 1.33 fold enrichment (6-mer frequency, TF over GST control) | 1.18 fold enrichment (6-mer frequency, TF over GST control) | 1.22 fold enrichment (6-mer frequency, TF over GST control) | 1.18 fold enrichment (6-mer frequency, TF over GST control) | 1.22 fold enrichment (6-mer frequency, TF over GST control) | 1.15 fold enrichment (6-mer frequency, TF over GST control) | 1.28 fold enrichment (6-mer frequency, TF over GST control) | 1.23 fold enrichment (6-mer frequency, TF over GST control)
